PTHR1 agonist = agonists of human PTHR1 parathyroid hormone receptor; Q03431; HEK293 GP2 PTHR1 cells, GloSensor cAMP luminescence, 1 h; Potency, µM (doses to about 115 µM), for the others: top-dose activation, actives largely listed as activators; 410,000 compounds, 0.075% hits; also: nearly all actives have a fitted effect of over 55% in size
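HEK-293-derived GP2 cells expressing PTHR1 and a GloSensor cAMP reporter, 3,000/well, plated overnight, given luciferin plus IBMX (each 0.5 mM as added) for 1 h at 37 °C, then compound for 1 h at 37 °C. Luminescence was read after 15 min at room temperature.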
GLP-1R agonist = GLP-1 receptor (human) agonism; P43220; HEK293 GLP-1R CRE-luciferase, luminescence, 4-6 h; cells express a hypersensitive GLP-1R form; Potency, µM (series often up to 45.6 µM), inactives show at the top dose activation, usual class: activators; 380,000 compounds, 0.007% hits; also: % of control where 0% means no effect
Target sequence (P43220 whole entry, looked up): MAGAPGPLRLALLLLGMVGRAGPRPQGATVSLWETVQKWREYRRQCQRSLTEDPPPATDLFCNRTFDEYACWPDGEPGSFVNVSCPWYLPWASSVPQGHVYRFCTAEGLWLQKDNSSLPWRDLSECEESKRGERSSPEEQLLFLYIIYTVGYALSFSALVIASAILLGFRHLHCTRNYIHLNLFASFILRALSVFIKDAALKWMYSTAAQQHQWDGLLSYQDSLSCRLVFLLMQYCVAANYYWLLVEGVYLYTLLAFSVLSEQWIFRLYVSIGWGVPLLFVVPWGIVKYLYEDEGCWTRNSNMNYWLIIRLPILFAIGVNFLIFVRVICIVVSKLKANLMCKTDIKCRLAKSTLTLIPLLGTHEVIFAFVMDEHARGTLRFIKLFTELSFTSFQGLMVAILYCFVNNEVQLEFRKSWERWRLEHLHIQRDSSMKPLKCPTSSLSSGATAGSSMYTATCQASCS
GLP-1R inv ag = GLP-1 receptor (human) inverse agonism; HEK293 GLP-1R CRE-luciferase, luminescence, 24 h; GLP-1R form is constitutively active; Potency, µM (highest dose often 38.3 µM), for inactives: top-dose activity change, negative = inhibition, most hits filed as inhibitors; 410,000 compounds, 1.6% hits; P43220; also: % is scaled to controls: 0 for no effect and ±100 for the full control effect; nearly all actives have a fitted effect of over 55% in size
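Using stably transfected HEK293 (constitutively active GLP-1R, cAMP-luciferase reporter), compounds were incubated 24 hr and luciferase measured by luminescence.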
GLP1R cytotox = cytotoxic in the GLP-1 receptor inverse agonist counter-screen | HEK293 cAMP-luciferase reporter cells, luminescence, 24 h | Potency, µM (top dose mostly 38.3 µM), without a hit: at the highest dose activity change, negative = inhibition, hits mostly inhibitors | 410,000 compounds, 0.13% hits | AID 624418;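 also: loss of luciferase light is scored as toxicity; % is scaled to controls: 0 for no effect and ±100 for the full control effect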
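Here, cytotoxicity is scored as loss of luminescence. The MLSMR collection was tested on cells seeded in medium containing 10% Nu serum, with a 24 hr compound exposure preceded by 12 hours of culture.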
Active calls of the source: *; i = inactive; ? = inconclusive; . = no result given; [ ] = remark or other dose. Compounds with a hit are over-represented: about 1.7% of the library has one in this group of screens. Calls follow the shape of the dose curve; as a rule, active = well fitted curve in the direction sought with a large enough effect; inconclusive = small, poorly fitted or top-dose-only effect, or another doubt; inactive = no such curve, though single readings can be large; an effect the other way counts as inactive or inconclusive. Potency is read from the fitted curve at half-maximal effect.

SMILES | PTHR1 agonist | GLP-1R agonist | GLP-1R inv ag | GLP1R cytotox
CCC(=O)c1cn(Cc2ccccc2C#N)c2ccccc12 | -14% | 6% | 10µM* | -15%
COc1ccc2c3c1OC1C(O)C=CC4[C@@H](C2)NCC[C@]314 (stereo partly specified) | . | -3%[96 µM] | . | .
N#Cc1ccccc1Cn1cc(C(=O)C2CC2)c2ccccc21 | ? | 11% | ? | 1%
CCn1ccnc1CN1CCCC(C(=O)c2cc(C)c(OC)c(C)c2)C1 (stereo unspecified) | i | 6% | ? | ?
CC(C)(C)[C@@H]1COC(=O)[C@@H](Cc2ccc(F)cc2)CC/C=C\C[C@@H](CC(=O)N(CCO)Cc2ccccc2)C(=O)N1 | -3% | -5% | 10µM* | -19%
CCOC(=O)[C@]12Cc3cc(OC)ccc3[C@H]1N(C1CCCCC1)C(=O)c1ccccc12 | -6% | -11% | 2.5µM* | 10µM*
Cc1cc(C)cc(NC(=O)Cn2cc(C(=O)c3cccs3)c3ccccc32)c1 | i | . | ? | -5%
COc1cccc(NC(=O)CN(C)C(=O)c2ccccc2OCC(=O)Nc2cccc(C(F)(F)F)c2)c1 | -46% | -31% | ? | ?
COc1ccc(-c2nc(CSCC(=O)N3CCN(c4ccc(F)cc4)CC3)c(C)o2)cc1 | i | . | ? | 16%
CC(C)C[C@@H](CO)N(Cc1ccccc1)S(=O)(=O)N(Cc1ccccc1)[C@@H](CO)CC(C)C | -24% | -2% | 2.5µM* | ?
CCOC(=O)[C@]12Cc3cc(Cl)ccc3[C@H]1N(CC(=O)OC)C(=O)c1ccccc12 | -93% | -13% | 7.9µM* | ?
Fc1ccc(CNCCc2ccc3c(c2)OCO3)cc1 | i | -5% | -24% | -10%
CC1CCN(CCc2nc3cc(NC(=O)COc4ccc([N+](=O)[O-])cc4)ccc3n2C)CC1 | -21% | 6% | -19% | ?
C[n+]1c(-c2ccccc2)c2cc(N)ccc2c2ccc(N)cc21 | -3% | -3% | 1.8µM* | ?
CN1[C@@H]2CC[C@H]1CC(OC1c3ccccc3CCc3ccccc31)C2 (stereo partly specified) | -26% | -1% | 2µM* | ?
CCC(C)C1NC(=O)C2CCCN2C(=O)C(CC(C)C)OC(=O)CCNC(=O)C(C)N(C)C(=O)C(C(C)C)N(C)C1=O (stereo unspecified) | 9% | 9% | ? | 4.5µM*
Cc1cccc(N2C(=O)NC(=O)/C(=C\c3cc(C)n(-c4sc5c(c4C#N)CCCC5)c3C)C2=O)c1C | -15% | 8% | 3.5µM* | -6%
Cc1oc(-c2cccc(Cl)c2)nc1CN1CCC(C(=O)NCCCN2CCN(c3ccc(F)cc3)CC2)CC1 | -3% | . | ? | 8%
O=C(Cn1c(SCC(=O)Nc2ccc(F)cc2)nc2ccccc21)NCc1ccccc1Cl | -9% | . | ? | ?
C[C@]12CCC(=O)C=C1CC[C@H]1C2CC[C@@]2(C)[C@@H]1CC[C@]2(C)O (stereo partly specified) | . | 10% | . | .
O=C(c1ccc(Cl)cc1)c1cn(Cc2ccccc2)c2cc3c(cc2c1=O)OCCO3 | i | . | ? | -15%
C[C@]12CC[C@@H]3c4ccc(OC(=O)N(CCCl)CCCl)cc4CC[C@H]3[C@@H]1CC[C@@H]2OP(=O)(O)O | . | 1% | . | .
Cc1ccc(/C=C/C(=O)c2ccccc(=O)c2O)c(C)c1 | -28% | 7% | ? | ?
Cc1ccc(C)c(N2CCN(C(=O)C3CCN(Cc4nc(-c5cccc(Cl)c5)oc4C)CC3)CC2)c1 | -70% | . | 1% | 3%
CN(C)C(=O)Oc1ccc(OC(=O)N(C)C)cc1 | i | -2% | 5% | 2%
SMILES | PTHR1 agonist | GLP-1R agonist | GLP-1R inv ag | GLP1R cytotox
N#CC(C(=O)C12CC3CC(CC(C3)C1)C2)c1nc2ccccc2[nH]1 (stereo unspecified) | i | -3% | 1.1µM* | -10%
O=C(c1ccccc1)c1nn(-c2ccc(Cl)cc2)c(=O)cc1C(F)(F)F | -11% | 30% | 4µM* | ?
C=C(CN(C)C)C(=O)c1ccc(C)cc1C | -4% | -13% | ? | 10µM*
Cc1ccc(-c2csc(-c3c[nH]c4ccccc34)n2)c(C)c1 | -20% | -20% | 10µM* | ?
CCOP(=O)(Nc1ccc2c(c1)C(=NNC(N)=S)c1ccccc1-2)OCC | -6% | -2% | ? | 13µM*
CCOP(=S)(OCC)c1ccc(N(C)C)cc1 | 18µM* | -2% | -10% | 5%
Cc1cccc(-n2c(/C=C/c3c(C)[nH]c4ccccc34)nc3ccccc3c2=O)c1 | i | . | 18% | 1%
COc1cc(CN2CCN(C(=O)COc3ccccc3)CC2)cc(OC)c1OC | 24% | 9% | 9% | 5%
CCN(CC)C(=O)c1ccc(NC(=S)NC(=O)CCc2ccccc2)cc1 | -25% | -4% | ? | -13%
CC1=CC(=C2C(=O)NC(=O)NC2=O)C=C(C(F)(F)F)N1Cc1ccccc1 | i | 31% | 100% | -18%
COc1cccc(NC(=O)C2CCN(S(=O)(=O)c3cc(-c4noc(C)n4)ccc3C)CC2)c1 | -48% | . | ? | -7%
COc1cccc(-c2nn(-c3ccc(C)cc3)cc2C(=O)N(C)CC(=O)Nc2cccc(F)c2)c1 | i | -4% | 7.1µM* | ?
C[C@]12CC[C@H]3[C@@H](CC[C@]4(O)C[C@@H](O)CC[C@]34C=O)[C@@]1(O)CC[C@@H]2C1=CC(=O)OC1 | -37% | -10% | 1µM* | ?
NC(c1csc(NC(=O)Nc2cccc(Cl)c2)n1)C1CCCCC1 (stereo unspecified) | -13% | -6% | ? | ?
CC(Cc1ccccc1Sc1ccccc1O)N(C)C (stereo unspecified) | -35%[57.5 µM] | -15% | 7.9µM* | 6%
COc1ccc(C[C@@H]2c3cc(O)c(OC)cc3CCN2C)cc1O | 2% | -1% | -1% | 1%
COC(CN(C(=O)CCl)C(C(=O)NC1CCCCC1)c1ccccc1C)OC (stereo unspecified) | -57% | -10% | 10µM* | ?
COc1ccccc1N1CCN(C(=O)c2sc3nc(C)nc(N4CCN(c5ccccn5)CC4)c3c2C)CC1 | i | 0% | 5µM* | ?
CCOC(=O)[C@]12Cc3cc(Cl)ccc3[C@H]1N(C1CCCCC1)C(=O)c1ccccc12 | -95% | -26% | 4.5µM* | ?
COc1ccc(N2CCN(C(=O)CCCCCn3c(=S)[nH]c4ccc(N5CCOCC5)cc4c3=O)CC2)cc1 | -43% | -1% | ? | -11%
NC(=S)NN=C(c1ccc(Br)cc1)C1CC1 | -22% | -9% | 4µM* | 2.5µM*
Cc1ccc(-n2ncc(C(=O)NCCN3CCC(Cc4ccccc4)CC3)c2C2CCN(C(=O)OC(C)(C)C)CC2)cc1 | -42% | . | 10µM* | ?
CC(=O)c1ccc(NC2=NCCCS2)cc1 | i | 12% | 8% | 0%
COc1cc(/C=C2\SC(=S)N(CCC(=O)N3CCCCC3)C2=O)cc(OC)c1OC | i | 5% | 10µM* | ?
O=[N+]([O-])c1ccc(CNCCc2ccccc2)cc1 | 10% | -2% | 4% | 0%
